Values joined by “and” are separate entries in the source; they are usually repeats but may differ in a detail not shown here. Equal entries are not always repeated. Results filed as inconclusive are left out. Some compounds were tested as several samples or in several runs, with calls that do not always agree. Active and inactive are the calls of the source. Unless noted, calls come from the whole dose curve.
Key:
[1] = Nuclear factor erythroid 2-related factor 2/antioxidant responsive element (Nrf2/ARE) small molecule agonists: qHTS cell viability counter screen in human keratinocytes (AID 1919968; active = well fitted curve in the direction sought with a large enough effect in the repeat runs; an effect the other way counts as inactive or inconclusive; note: nearly all actives have a fitted effect of over 55% in size)
Outline: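 CellTiter-Fluor fluorescence, read 1 h after reagent, gave viability in the same wells as the ARE-luciferase assay. KeratinoSens cells (1,500/well) had 23 h compound exposure at 37 C/5% CO2 following 5 h plating.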

[2] = Nuclear factor erythroid 2-related factor 2/antioxidant responsive element (Nrf2/ARE) small molecule agonists: luciferase reporter gene qHTS assay in human keratinocytes (AID 1919969); note: nearly all actives have a fitted effect of over 35% in size; note: potency is the fitted concentration of half-maximal effect
[3] = target: Gonadotropin-releasing hormone receptor (Homo sapiens) (UniProt P30968); assay: Human gonadotropin-releasing hormone receptor (GnRHR) small molecule agonists, calcium flux assay in GnRHR-HEK293 cells (AID 1920063); note: nearly all actives have a fitted effect of over 35% in size
Outline: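 Agonist mode: compounds at 15 concentrations, in triplicate, went onto calcium dye-loaded GnRHR-HEK293 cells. Intracellular calcium was then followed as 480/540 nm fluorescence at 1 s intervals over 3 min.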

[4] = target: KiSS-1 receptor (Homo sapiens) (UniProt Q969F8); assay: Human kisspeptin (KISS1R) small molecule agonists, calcium flux assay in KISS1R-HEK293 cells (AID 1920064; active = well fitted curve in the direction sought with a large enough effect in the repeat runs; an effect the other way counts as inactive or inconclusive)
Outline: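 Agonist mode: intracellular calcium rise tracked at 1 s intervals over 3 min (480/540 nm) immediately after compound addition to dye-loaded KISS1R-HEK293 stable cells. Each compound tested at 15 concentrations in triplicate.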

[5] = G protein-coupled receptor (GPCR) small molecule agonists, calcium flux assay: HEK293 wild type cell line counter screen (AID 1920065)
Outline: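 Calcium flux counter screen: compound added in agonist mode at 15 concentrations in triplicate to dye-loaded parental HEK293 cells. Fluorescence (480/540) read kinetically for 3 min; ATP served as positive control.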

[6] = p53 small molecule agonists, cell-based qHTS assay with human liver microsomes (AID 1963577);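 note: p53 response element beta-lactamase reporter cells with liver microsomes plus NADPH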
Outline: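 Compounds act here after metabolic activation: human liver microsomes and NADPH, both at 0.5 mg/mL final, were co-added to p53RE-bla cells. Incubation ran 16 h at 37 C, followed by LiveBLAzer detection.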

[7] = p53 small molecule agonists, cell-based qHTS assay with rat liver microsomes: qHTS cell viability counter screen (AID 1963580); note: nearly all actives have a fitted effect of over 45% in size; note: potency is the fitted concentration of half-maximal effect
Outline: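 Rat liver microsome (0.5 mg/mL final) and NADPH (0.5 mg/mL final) co-incubation with compounds for 16 h at 37 C on HCT-116 p53RE-bla cells; cytotoxicity taken from intracellular ATP luminescence.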

[8] = p53 small molecule agonists, cell-based qHTS assay: qHTS cell viability counter screen (AID 1963581); note: nearly all actives have a fitted effect of over 45% in size
Outline: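 Counter screen read by CellTiter-Glo luminescence (ATP content, 30 min at room temperature), run in the same wells as the beta-lactamase reporter read. HCT-116 p53RE-bla cells saw compounds for 16 h at 37 C.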

[9] = target: 5-hydroxytryptamine receptor 2A (Homo sapiens) (UniProt P28223); assay: 5-hydroxytryptamine receptor 2A (HTR2A) small molecule antagonists, cell-based qHTS assay (AID 1963586); note: nearly all actives have a fitted effect of over 45% in size
Outline: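 CHO cells stably expressing human HTR2A were plated for 18 h at 37 C, then loaded with calcium dye for 1 h. Compounds were preincubated 5 min at room temperature before DOI (4 nM solution) was added. Kinetic fluorescence was read for 3 min.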

[10] = target: 5-hydroxytryptamine receptor 2A (Homo sapiens) (UniProt P28223); assay: 5-hydroxytryptamine receptor 2A (HTR2A) small molecule agonists, cell-based qHTS assay (AID 1963587); note: nearly all actives have a fitted effect of over 30% in size
Outline: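 Kinetic calcium-flux fluorescence (2 min, 1 sec intervals) after compound addition in agonist mode. HTR2A-CHO cells were cultured 18 h, then dye-loaded 1 h at 37 C.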

[11] = target: Muscarinic acetylcholine receptor M1 (Homo sapiens) (UniProt P11229); assay: Cholinergic receptor muscarinic 1 (CHRM1) small molecule antagonists, cell-based qHTS assay (AID 1963588); note: nearly all actives have a fitted effect of over 40% in size
Outline: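 Compounds were tested at 15 concentrations in three independent runs. Dye-loaded CHRM1-CHO cells were exposed 5 min at room temperature before stimulation by acetylcholine added at 50nM. Intracellular calcium was read kinetically on FDSS for 3 min.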

[12] = target: Muscarinic acetylcholine receptor M1 (Homo sapiens) (UniProt P11229); assay: Cholinergic receptor muscarinic 1 (CHRM1) small molecule agonists, cell-based qHTS assay (AID 1963589); note: nearly all actives have a fitted effect of over 35% in size
Outline: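 Agonist-mode calcium-flux screen: compounds at 15 concentrations, three independent runs, were pin-transferred onto dye-loaded human CHRM1-CHO cells. Fluorescence was then recorded kinetically every second over minutes.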

[13] = cAMP Responsive Elements (CRE) small molecule agonists, cell-based qHTS assay (AID 1963590)
Outline: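 Agonist mode: compound added to CRE-bla HEK 293T cells (2,000/well, 18 h after plating) for 3 h at 37 C/5% CO2. Reporter activity detected via FRET beta-lactamase substrate, 2 h room-temperature loading.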

[14] = cAMP Responsive Elements (CRE) small molecule antagonists, cell-based qHTS assay (AID 1963591; active = well fitted inhibition curve with a large enough effect in the signal ratio in the repeat runs, not every such curve was filed as active; the % refers to the signal ratio)
Outline: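 Antagonist mode: compounds are added alongside the adenylyl cyclase activator NKH477 (0.25 uM final) to CRE-bla HEK293T cells for 3 h. LiveBLAzer FRET substrate, 2 h at room temperature, reports bla expression.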

[15] = target: Beta-2 adrenergic receptor (Homo sapiens) (UniProt P07550); assay: Adrenergic beta2 receptor (ADRB2) small molecule antagonists, cell-based qHTS assay (AID 1963592); note: series mostly up to about 92 µM; nearly all actives have a fitted effect of over 50% in size
Outline: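 Assay format: CHO-ADRB2 cells, 18-20hr seeding at 37C/5% CO2, then compound plus 1nM isoproterenol agonist mix for 0.5hr RT. Homogeneous time-resolved fluorescence cAMP detection after 1hr, expressed as 665/615 nm ratio.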

[16] = target: Beta-2 adrenergic receptor (Homo sapiens) (UniProt P07550); assay: Adrenergic beta2 receptor (ADRB2) small molecule agonists, cell-based qHTS assay (AID 1963593);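 note: CHO cells stably overexpressing human ADRB2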
Outline: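 CHO cells stably over-expressing ADRB2 were plated overnight at 37C, then dosed with compounds plus a stimulation mix containing 100uM IBMX and 25uM Ro-20-1724 for 0.5hr at room temperature. cAMP was measured by HTRF competition, 1hr.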

[17] = target: D(2) dopamine receptor (Homo sapiens) (UniProt P14416); assay: Dopamine D2 receptor (DRD2) small molecule agonists, cell-based qHTS assay (AID 1963594); note: nearly all actives have a fitted effect of over 35% in size
Outline: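 cAMP accumulation in DRD2-HEK293 cells measured by HTRF after 1 h detection; compounds added 10 min before NKH477 (200nM […]) forskolin-analogue stimulation, 30 min at room temperature, with Ro20-1724 present at 0.1 mM final.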

[18] = target: D(2) dopamine receptor (Homo sapiens) (UniProt P14416); assay: Dopamine D2 receptor (DRD2) small molecule antagonists, cell-based qHTS assay (AID 1963595; active = well fitted inhibition curve with a large enough effect in the signal ratio in the repeat runs, with a control signal flat; the % refers to the signal ratio)
Outline: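 Stable D2 receptor HEK293 line, 24 h after seeding. Compound preincubated 10 min, then quinpirole (12 nM) with forskolin analogue NKH477 (200 nM), 30 min, room temperature. Detection by time-resolved FRET of cAMP.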

[19] = p53 small molecule agonists, cell-based qHTS assay (AID 1963582; active = well fitted activation curve with a large enough effect in the signal ratio in the repeat runs, not every such curve was filed as active; the % refers to the signal ratio)
Outline: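 Read-out is beta-lactamase FRET fluorescence after 2 h at room temperature with LiveBLAzer B/G substrate. p53 response element-bla cells were treated 16 h at 37 C with compounds in DMSO, added 5 h after seeding.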

Measured: Potency

Sequence of Muscarinic acetylcholine receptor M1 (Homo sapiens) (P11229 whole entry, looked up): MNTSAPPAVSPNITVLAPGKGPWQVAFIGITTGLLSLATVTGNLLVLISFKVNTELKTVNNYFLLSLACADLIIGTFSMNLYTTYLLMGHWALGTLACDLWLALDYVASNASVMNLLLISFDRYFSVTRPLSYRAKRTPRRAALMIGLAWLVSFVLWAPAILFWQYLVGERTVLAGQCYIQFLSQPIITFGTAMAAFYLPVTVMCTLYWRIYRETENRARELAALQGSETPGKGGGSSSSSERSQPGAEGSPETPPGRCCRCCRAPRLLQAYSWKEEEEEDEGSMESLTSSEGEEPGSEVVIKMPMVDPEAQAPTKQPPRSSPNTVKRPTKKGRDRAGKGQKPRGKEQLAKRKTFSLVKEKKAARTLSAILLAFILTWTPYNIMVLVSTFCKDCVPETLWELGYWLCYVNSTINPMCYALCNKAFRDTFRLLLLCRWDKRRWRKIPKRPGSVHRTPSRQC
Sequence of Beta-2 adrenergic receptor (Homo sapiens) (P07550 whole entry, looked up): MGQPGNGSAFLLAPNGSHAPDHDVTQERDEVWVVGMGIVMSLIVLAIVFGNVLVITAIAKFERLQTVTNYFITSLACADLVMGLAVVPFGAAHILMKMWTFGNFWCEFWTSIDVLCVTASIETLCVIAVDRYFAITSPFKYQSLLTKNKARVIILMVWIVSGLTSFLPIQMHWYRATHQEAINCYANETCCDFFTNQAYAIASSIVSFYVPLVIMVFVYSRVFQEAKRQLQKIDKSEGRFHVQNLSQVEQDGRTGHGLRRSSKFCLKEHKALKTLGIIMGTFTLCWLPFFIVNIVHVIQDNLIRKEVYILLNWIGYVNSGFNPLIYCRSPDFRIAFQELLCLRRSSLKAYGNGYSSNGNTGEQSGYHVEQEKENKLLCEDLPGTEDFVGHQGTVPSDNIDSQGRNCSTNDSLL
Sequence of KiSS-1 receptor (Homo sapiens) (Q969F8 whole entry, looked up): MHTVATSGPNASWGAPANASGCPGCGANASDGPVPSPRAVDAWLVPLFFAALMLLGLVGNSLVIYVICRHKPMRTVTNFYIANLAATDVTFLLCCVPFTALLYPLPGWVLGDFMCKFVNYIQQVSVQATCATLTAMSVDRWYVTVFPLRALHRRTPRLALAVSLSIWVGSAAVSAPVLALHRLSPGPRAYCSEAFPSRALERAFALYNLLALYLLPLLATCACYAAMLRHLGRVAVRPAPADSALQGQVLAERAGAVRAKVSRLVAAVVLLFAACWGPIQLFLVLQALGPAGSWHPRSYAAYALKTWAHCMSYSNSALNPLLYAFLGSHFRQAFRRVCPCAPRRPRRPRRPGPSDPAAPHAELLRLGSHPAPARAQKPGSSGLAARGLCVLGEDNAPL
Sequence of 5-hydroxytryptamine receptor 2A (Homo sapiens) (P28223 whole entry, looked up): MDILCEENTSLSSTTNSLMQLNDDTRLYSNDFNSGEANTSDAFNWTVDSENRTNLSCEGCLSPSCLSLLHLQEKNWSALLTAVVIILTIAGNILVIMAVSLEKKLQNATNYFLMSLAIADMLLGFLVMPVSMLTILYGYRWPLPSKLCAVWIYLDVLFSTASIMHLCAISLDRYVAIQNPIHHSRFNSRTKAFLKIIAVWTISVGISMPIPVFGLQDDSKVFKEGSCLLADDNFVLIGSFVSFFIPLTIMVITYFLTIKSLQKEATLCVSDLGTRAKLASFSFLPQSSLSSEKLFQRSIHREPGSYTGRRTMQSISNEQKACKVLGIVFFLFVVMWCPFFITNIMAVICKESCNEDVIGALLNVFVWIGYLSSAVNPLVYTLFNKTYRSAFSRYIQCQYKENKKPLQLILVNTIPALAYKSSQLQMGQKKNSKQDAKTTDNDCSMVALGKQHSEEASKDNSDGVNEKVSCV
Sequence of Gonadotropin-releasing hormone receptor (Homo sapiens) (P30968 whole entry, looked up): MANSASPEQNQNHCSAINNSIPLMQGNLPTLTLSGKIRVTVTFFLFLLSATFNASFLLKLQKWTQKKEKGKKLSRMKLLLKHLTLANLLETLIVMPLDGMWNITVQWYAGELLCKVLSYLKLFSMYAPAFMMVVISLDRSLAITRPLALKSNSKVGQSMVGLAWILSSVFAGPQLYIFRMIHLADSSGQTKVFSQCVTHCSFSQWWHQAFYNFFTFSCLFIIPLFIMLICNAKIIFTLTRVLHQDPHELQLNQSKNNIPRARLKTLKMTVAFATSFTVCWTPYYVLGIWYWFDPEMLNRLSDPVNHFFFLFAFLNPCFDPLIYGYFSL
Sequence of D(2) dopamine receptor (Homo sapiens) (P14416 whole entry, looked up): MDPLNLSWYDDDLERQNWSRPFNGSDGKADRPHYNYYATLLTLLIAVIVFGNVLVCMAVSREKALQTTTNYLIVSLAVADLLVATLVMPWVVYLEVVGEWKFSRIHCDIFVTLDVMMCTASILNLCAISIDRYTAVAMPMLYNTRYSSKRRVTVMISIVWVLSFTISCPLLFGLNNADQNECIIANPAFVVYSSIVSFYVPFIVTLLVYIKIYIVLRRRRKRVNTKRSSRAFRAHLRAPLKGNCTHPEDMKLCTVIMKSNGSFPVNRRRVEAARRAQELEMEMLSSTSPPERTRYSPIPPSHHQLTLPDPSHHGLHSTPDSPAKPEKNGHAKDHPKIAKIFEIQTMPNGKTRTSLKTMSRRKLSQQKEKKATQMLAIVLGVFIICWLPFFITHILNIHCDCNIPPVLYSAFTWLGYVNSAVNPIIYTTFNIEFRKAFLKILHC

CCCCOC(=O)[C@H](C)O
not listed: [19]
inactive: all other assays above

CCCCCC(C)=O
inactive and 28.9 µM (active): [7]
inactive and 27.3 µM (active): [2]
not listed: [11] | [16]
inactive: all other assays above

CCCCCCN
not listed: [12] | [13]
inactive: all other assays above

O[C@@H]([C@H](O)[C@H](O)CBr)[C@H](O)CBr
not listed: [13] | [17]
inactive: all other assays above

CCO[Si](OCC)(OCC)c1ccccc1
inactive: all assays above

N=c1nc(N2CCCCC2)cc(N)n1O
not listed: [8] | [11]
inactive: all other assays above

CC(C)OC=O
not listed: [11] | [14]
inactive: all other assays above

— PubChem BioAssay (Tox21)
